Experiment [1] can be described thus: ATG_TAL_CIS: Attagene CIS-FACTORIAL HepG2 Assay for human TAL Basal Promoter (AID 2282966; active = hit-call score of the fitted dose curve at least 0.9, where 1 is the maximum; inactive = score below 0.9;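 note: background control endpoint measuring basal TAL promoter reporter mRNA not a specific factor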). The note with it: HepG2 Attagene cis-factorial TAL promoter reporter; actives raise or lower the signal. The method in brief:
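Background-control endpoint: basal TAL promoter reporter transcripts in transiently transfected HepG2, measured 24 h after dosing. Read-out by RT-PCR with fluorescent primer extension and capillary electrophoresis; gain or loss of signal fitted relative to DMSO.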

Experiment [2] in a line: ATG_TGFb_CIS: Attagene CIS-FACTORIAL HepG2 Assay for human Transforming Growth Factor (TGF) (AID 2282967; active = hit-call score of the fitted dose curve at least 0.9, where 1 is the maximum; inactive = score below 0.9). The note with it: HepG2 Attagene CIS TGFb reporter, mRNA transcription; actives raise or lower the signal. The method in brief: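 After a 24-hour incubation with compound, transfected HepG2 cells were lysed for RNA; reporter cDNA was amplified, fluorescently end-labeled and separated by CE. DMSO served as baseline for bidirectional fits.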

Experiment [3] can be described thus: ATG_VDRE_CIS: Attagene CIS-FACTORIAL HepG2 Assay for human Vitamin D Receptor Element (VDRE) (AID 2282968; active = hit-call score of the fitted dose curve at least 0.9, where 1 is the maximum; inactive = score below 0.9). The following applies: HepG2 VDRE cis-reporter transcription, actives raise or lower the signal. The method in brief: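 Steps: transfect HepG2 with multiple reporter transcription units; dose chemicals 24 h; isolate RNA; RT-PCR; label with 6-FAM primer extension; HpaI digest; capillary electrophoresis. Curves fitted both directions against DMSO.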

In experiment [4] the target is X-box-binding protein 1 (Homo sapiens) (UniProt P17861). Put plainly: ATG_Xbp1_CIS: Attagene CIS-FACTORIAL HepG2 Assay for human X-box Binding Protein 1 (XBP1) (AID 2282972; active = hit-call score of the fitted dose curve at least 0.9, where 1 is the maximum; inactive = score below 0.9). The following applies: HepG2 XBP1 cis-element reporter, Attagene multiplex; actives raise or lower the signal. A digest of the protocol:
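Human hepatoma HepG2, cis-element reporter system, 24 h treatment; mRNA quantified by RT-PCR/CE fluorescence; fit relative to DMSO.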

The nature of experiment [5]: ATG_M_19_TRANS: Attagene TRANS-FACTORIAL HepG2 Assay for M19 Transcription Factor (Internal Marker) (AID 2282974). The note with it: HepG2 Attagene TRANS-FACTORIAL M19 internal marker reporter. A digest of the protocol:
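Measured here: internal-marker reporter transcript from HepG2 cells transfected with MRTUs, harvested at 24 h. cDNA PCR products were 6-FAM labelled by primer extension, cut with HpaI for 2 h at 37 C, and resolved by CE.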

The target of experiment [6] is Glucocorticoid receptor (Homo sapiens) (UniProt P04150). As to the kind of experiment: ATG_GR_TRANS: Attagene TRANS-FACTORIAL HepG2 Assay for human Glucocorticoid Receptor (GR) (AID 2282978).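 Note: activators score as hits since higher reporter transcript over DMSO is fitted.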 The following applies: HepG2 Attagene TRANS GR reporter, mRNA transcription. A digest of the protocol:
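Measurement of GAL4-UAS-driven reporter mRNA in human HepG2 liver cells 24 h post-dosing, using RT-PCR with fluorescent labelling and capillary electrophoresis; the transfected constructs report exogenous NR-GAL4 chimera activity, fitted upward against DMSO.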

The target of experiment [7] is Bile acid receptor (Homo sapiens) (UniProt Q96RI1). Put plainly: ATG_FXR_TRANS: Attagene TRANS-FACTORIAL HepG2 Assay for Farnesoid X Receptor (FXR) (AID 2282979).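 Note: hits raise reporter mRNA above DMSO so AC50 marks FXR activation.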 The note with it: HepG2 Attagene TRANS FXR-GAL4 reporter transcription. The method in brief: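 Reporter transcripts from transfected HepG2 cells were measured 24 h after dosing, using RT-PCR with capillary electrophoresis of 6-FAM-labelled fragments. The read-out reflects activity of exogenous FXR-Gal4 chimera on GAL4-UAS units, with induction relative to DMSO.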
Sequence of Bile acid receptor (Homo sapiens) (Q96RI1 whole entry, looked up, the tested form may be a part): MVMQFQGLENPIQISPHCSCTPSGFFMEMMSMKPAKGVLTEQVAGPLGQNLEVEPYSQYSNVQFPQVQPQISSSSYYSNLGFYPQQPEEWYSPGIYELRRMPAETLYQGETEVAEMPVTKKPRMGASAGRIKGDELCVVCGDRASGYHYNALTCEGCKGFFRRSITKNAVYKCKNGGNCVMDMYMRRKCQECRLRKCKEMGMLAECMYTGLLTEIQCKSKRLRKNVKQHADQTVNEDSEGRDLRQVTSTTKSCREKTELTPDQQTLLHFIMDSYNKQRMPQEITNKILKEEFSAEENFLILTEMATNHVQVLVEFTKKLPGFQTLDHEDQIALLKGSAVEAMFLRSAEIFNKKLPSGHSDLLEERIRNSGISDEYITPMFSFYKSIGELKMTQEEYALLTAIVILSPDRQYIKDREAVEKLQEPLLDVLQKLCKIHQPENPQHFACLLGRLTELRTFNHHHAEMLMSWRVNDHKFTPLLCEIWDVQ

In experiment [8] the target is Oxysterols receptor LXR-alpha (Homo sapiens) (UniProt Q13133). As to the kind of experiment: ATG_LXRa_TRANS: Attagene TRANS-FACTORIAL HepG2 Assay for human Liver X Receptor alpha (LXRa) (AID 2282980). The note with it: HepG2 Attagene TRANS reporter, LXRa transactivation. The method in brief: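 Chemical-induced reporter mRNA measured by RT-PCR with fluorescent labelling and capillary electrophoresis after 24 h dosing of transiently transfected HepG2 cells expressing exogenous NR-Gal4 chimeras; increases scored against DMSO baseline.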
Sequence of Oxysterols receptor LXR-alpha (Homo sapiens) (Q13133 whole entry, looked up, the tested form may be a part): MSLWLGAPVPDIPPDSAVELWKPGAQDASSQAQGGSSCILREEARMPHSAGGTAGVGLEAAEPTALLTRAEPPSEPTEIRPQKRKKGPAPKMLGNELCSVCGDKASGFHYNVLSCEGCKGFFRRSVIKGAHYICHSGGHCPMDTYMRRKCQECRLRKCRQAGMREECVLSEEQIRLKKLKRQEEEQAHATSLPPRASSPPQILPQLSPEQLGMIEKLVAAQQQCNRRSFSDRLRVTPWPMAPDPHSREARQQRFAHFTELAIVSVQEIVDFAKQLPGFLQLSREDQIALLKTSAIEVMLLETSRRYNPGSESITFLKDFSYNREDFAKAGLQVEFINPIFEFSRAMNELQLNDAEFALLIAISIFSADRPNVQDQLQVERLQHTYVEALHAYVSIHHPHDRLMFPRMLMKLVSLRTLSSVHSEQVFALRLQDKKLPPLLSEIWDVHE

Experiment [9] concerns the target Hepatocyte nuclear factor 4-alpha (Homo sapiens) (UniProt P41235). As to the kind of experiment: ATG_HNF4a_TRANS: Attagene TRANS-FACTORIAL HepG2 Assay for human Hepatocyte Nuclear Factor 4 alpha (HNF4a) (AID 2282982). The note with it: HepG2 HNF4a transactivation reporter, mRNA readout. The method in brief:
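In this trans-factorial format, a chimeric HNF4a-GAL4 fusion drives a GAL4-UAS reporter in transfected HepG2 liver cells. After 24 h treatment, reporter mRNA induction is measured by RT-PCR with capillary electrophoresis, relative to DMSO.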

Experiment [10] is described as follows: ATG_M_06_TRANS: Attagene TRANS-FACTORIAL HepG2 Assay for M06 Transcription Factor (Internal Marker) (AID 2282983). The following applies: HepG2 Attagene TRANS M06 internal marker reporter. A digest of the protocol: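 Background-control reporter readout: after 24 h chemical exposure of transiently transfected HepG2 (GAL4-UAS reporter units), mRNA quantified by RT-PCR with fluorescent labeling and capillary electrophoresis. Gain-of-signal fitting against DMSO baseline.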

Experiment [11] is described as follows: ATG_M_32_TRANS: Attagene TRANS-FACTORIAL HepG2 Assay for M32 Transcription Factor (Internal Marker) (AID 2282984). The note with it: HepG2 Attagene TRANS M32 internal marker reporter. The method in brief:
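After 24 h dosing of transfected HepG2 cells, total RNA was reverse-transcribed, reporter sequences PCR-amplified, 6-FAM labelled by primer extension and HpaI-digested before capillary electrophoresis. Signal increase over DMSO was fitted.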

In experiment [12] the target is Nuclear receptor subfamily 4 group A member 2 (Homo sapiens) (UniProt P43354). Put plainly: ATG_NURR1_TRANS: Attagene TRANS-FACTORIAL HepG2 Assay for human Nuclear Receptor Related Protein 1 (NURR1) (AID 2282985). The note with it: HepG2 Attagene TRANS reporter, mRNA readout. A digest of the protocol:
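Chimeric NR-Gal4 fusion activity measured in HepG2 after 24 h treatment. Reporter transcripts detected by RT-PCR and capillary electrophoresis fluorescence; positive-direction curve fitting against DMSO.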

Experiment [13] deals with Nuclear respiratory factor 1 (Homo sapiens) (UniProt Q16656). As to the kind of experiment: ATG_NRF1_CIS: Attagene CIS-FACTORIAL HepG2 Assay for human Nuclear Respiratory Factor 1 (NRF1) Orphan Gene (AID 2282987; active = hit-call score of the fitted dose curve at least 0.9, where 1 is the maximum; inactive = score below 0.9). The note with it: HepG2 NRF1 cis-element reporter, Attagene multiplex; actives raise or lower the signal. The method in brief: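 Transcriptional reporter readout, one component of a 52-endpoint multiplexed HepG2 panel. Exposure 24 h; mRNA detected via RT-PCR and fluorescent capillary electrophoresis; fitting in both directions against DMSO.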
Sequence of Nuclear respiratory factor 1 (Homo sapiens) (Q16656 whole entry, looked up): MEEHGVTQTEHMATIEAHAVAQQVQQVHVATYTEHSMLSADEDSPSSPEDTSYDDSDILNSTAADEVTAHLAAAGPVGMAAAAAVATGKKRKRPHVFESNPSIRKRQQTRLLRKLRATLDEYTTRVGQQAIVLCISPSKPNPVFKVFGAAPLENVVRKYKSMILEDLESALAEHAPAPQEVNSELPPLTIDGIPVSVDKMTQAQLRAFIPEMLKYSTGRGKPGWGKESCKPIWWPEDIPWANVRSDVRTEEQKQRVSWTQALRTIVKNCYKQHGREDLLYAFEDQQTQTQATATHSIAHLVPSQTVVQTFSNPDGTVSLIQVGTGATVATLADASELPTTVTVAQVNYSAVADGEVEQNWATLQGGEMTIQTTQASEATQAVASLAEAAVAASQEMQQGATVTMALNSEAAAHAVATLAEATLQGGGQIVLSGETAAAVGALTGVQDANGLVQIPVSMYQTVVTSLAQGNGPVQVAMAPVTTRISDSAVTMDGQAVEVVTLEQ

Experiment [14] is described as follows: ATG_GAL4_TRANS: Attagene TRANS-FACTORIAL HepG2 Assay for GAL4 (Internal Marker) (AID 2282976). The note with it: HepG2 Attagene TRANS GAL4 internal marker reporter. The method in brief:
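In transfected human HepG2 liver cells dosed 24 h, GAL4 reporter mRNA serves as a baseline marker. Detection by RT-PCR with fluorescent capillary electrophoresis, activity fitted upward relative to DMSO.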

In experiment [15] the target is Transcriptional activator Myb (Homo sapiens) (UniProt P10242). As to the kind of experiment: ATG_Myb_CIS: Attagene CIS-FACTORIAL HepG2 Assay for human Myeloblastosis (Myb) Proto-Oncogene Transcription Factor (AID 2282986; active = hit-call score of the fitted dose curve at least 0.9, where 1 is the maximum; inactive = score below 0.9). The note with it: HepG2 Attagene CIS-FACTORIAL Myb reporter transcription; actives raise or lower the signal. The method in brief: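 Fluorescence signals from capillary electrophoresis of RT-PCR-amplified reporter cDNA give the read-out. Cells: HepG2 transfected with multiple cis-regulated reporter units. Exposure lasts 24 hours; DMSO defines baseline for gain or loss of signal.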
Sequence of Transcriptional activator Myb (Homo sapiens) (P10242 whole entry, looked up): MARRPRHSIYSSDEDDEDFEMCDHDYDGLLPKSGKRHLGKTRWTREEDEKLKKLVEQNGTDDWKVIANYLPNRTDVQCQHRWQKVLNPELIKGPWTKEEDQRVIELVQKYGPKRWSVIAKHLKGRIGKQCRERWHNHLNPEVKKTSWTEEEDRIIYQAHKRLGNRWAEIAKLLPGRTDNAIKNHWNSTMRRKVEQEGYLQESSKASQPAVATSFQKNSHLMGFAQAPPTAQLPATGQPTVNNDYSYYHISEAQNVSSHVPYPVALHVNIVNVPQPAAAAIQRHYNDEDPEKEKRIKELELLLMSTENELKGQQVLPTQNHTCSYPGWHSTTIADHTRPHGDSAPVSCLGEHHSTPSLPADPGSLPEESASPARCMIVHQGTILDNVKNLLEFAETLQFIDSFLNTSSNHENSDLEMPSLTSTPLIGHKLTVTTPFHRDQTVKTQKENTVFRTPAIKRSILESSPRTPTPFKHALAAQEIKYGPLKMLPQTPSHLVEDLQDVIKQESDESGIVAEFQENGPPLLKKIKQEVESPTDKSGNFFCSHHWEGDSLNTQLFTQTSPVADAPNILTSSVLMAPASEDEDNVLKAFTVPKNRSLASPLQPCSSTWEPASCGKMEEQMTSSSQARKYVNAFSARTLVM

Experiment [16] deals with Nuclear receptor subfamily 1 group I member 3 (Homo sapiens) (UniProt Q14994). As to the kind of experiment: ATG_CAR_TRANS: Attagene TRANS-FACTORIAL HepG2 Assay for human Constitutive Androstane Receptor (CAR) (AID 2282969).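 Note: activators raise reporter mRNA above DMSO so AC50 marks induction.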 The following applies: HepG2 Attagene TRANS-FACTORIAL CAR reporter. The method in brief:
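Steps: transient transfection of HepG2 with multiple GAL4-UAS reporter units; 24 h compound incubation; RNA isolation, RT-PCR, 6-FAM primer extension, HpaI digest; capillary electrophoresis. Gain-of-signal relative to DMSO negative control.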

Experiment [17] concerns the target Estrogen receptor (Homo sapiens) (UniProt P03372). Put plainly: ATG_ERa_TRANS: Attagene TRANS-FACTORIAL HepG2 Assay for human Estrogen Receptor alpha (ERa) (AID 2282970). The following applies: HepG2 Attagene TRANS ERa GAL4 reporter, mRNA. The method in brief:
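Reporter transcripts were measured 24 h after dosing by RT-PCR with fluorescent primer extension and capillary electrophoresis. The system is transiently transfected HepG2 expressing exogenous NR-Gal4 chimeras driving GAL4-UAS reporters; DMSO is the baseline.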

Experiment [18] addresses Steroid hormone receptor ERR1 (Homo sapiens) (UniProt P11474). As to the kind of experiment: ATG_ERRa_TRANS: Attagene TRANS-FACTORIAL HepG2 Assay for human Estrogen-Related Receptor alpha (ERRa) (AID 2282971). The following applies: HepG2 Attagene TRANS reporter, ERRa transactivation. A digest of the protocol:
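Reporter transcripts from ERRa-Gal4 chimera activity measured in transiently transfected human HepG2 cells 24 hours after dosing, using RT-PCR with 6-FAM primer extension, HpaI digestion and capillary electrophoresis; DMSO is baseline.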

The target in experiment [19] is Oxysterols receptor LXR-beta (Homo sapiens) (UniProt P55055). Put plainly: ATG_LXRb_TRANS: Attagene TRANS-FACTORIAL HepG2 Assay for human Liver X Receptor beta (LXRb) (AID 2282981). The following applies: HepG2 Attagene TRANS GAL4-LXRb reporter, mRNA. The method in brief: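 Measures induction of a Gal4-driven reporter transcript in HepG2 cells expressing an exogenous LXRb-Gal4 fusion. Cells are exposed to compound for 24 h before RNA isolation and RT-PCR with capillary electrophoresis detection.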
Sequence of Oxysterols receptor LXR-beta (Homo sapiens) (P55055 whole entry, looked up, the tested form may be a part): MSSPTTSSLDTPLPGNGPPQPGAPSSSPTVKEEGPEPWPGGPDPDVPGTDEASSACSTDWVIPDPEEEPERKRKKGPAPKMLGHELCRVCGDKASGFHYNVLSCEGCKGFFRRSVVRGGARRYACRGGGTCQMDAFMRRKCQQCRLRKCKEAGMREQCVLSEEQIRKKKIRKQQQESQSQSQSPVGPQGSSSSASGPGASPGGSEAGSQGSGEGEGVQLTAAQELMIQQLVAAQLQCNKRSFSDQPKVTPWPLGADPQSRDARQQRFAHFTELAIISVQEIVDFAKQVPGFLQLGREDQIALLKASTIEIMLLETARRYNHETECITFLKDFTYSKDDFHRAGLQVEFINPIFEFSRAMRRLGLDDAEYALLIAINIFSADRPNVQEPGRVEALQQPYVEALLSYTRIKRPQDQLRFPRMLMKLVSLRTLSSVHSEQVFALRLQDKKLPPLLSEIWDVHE

Inconclusive results are not listed. The source made the active and inactive calls. Rule for the calls, unless noted: active = hit-call score of the fitted dose curve at least 0.9, where 1 is the maximum; inconclusive = response in the unintended direction; inactive = score below 0.9.

Eight compounds from PubChem BioAssay (EPA / NIEHS) can be followed below.

Sequence of X-box-binding protein 1 (Homo sapiens) (P17861 whole entry, looked up): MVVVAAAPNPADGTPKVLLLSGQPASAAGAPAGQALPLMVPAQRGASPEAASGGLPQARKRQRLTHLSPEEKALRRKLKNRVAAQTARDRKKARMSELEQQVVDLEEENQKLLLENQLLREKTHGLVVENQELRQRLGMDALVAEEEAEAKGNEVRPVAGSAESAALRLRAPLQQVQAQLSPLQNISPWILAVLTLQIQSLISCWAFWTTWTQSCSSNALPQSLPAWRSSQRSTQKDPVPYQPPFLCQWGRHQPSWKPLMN
Sequence of Hepatocyte nuclear factor 4-alpha (Homo sapiens) (P41235 whole entry, looked up, the tested form may be a part): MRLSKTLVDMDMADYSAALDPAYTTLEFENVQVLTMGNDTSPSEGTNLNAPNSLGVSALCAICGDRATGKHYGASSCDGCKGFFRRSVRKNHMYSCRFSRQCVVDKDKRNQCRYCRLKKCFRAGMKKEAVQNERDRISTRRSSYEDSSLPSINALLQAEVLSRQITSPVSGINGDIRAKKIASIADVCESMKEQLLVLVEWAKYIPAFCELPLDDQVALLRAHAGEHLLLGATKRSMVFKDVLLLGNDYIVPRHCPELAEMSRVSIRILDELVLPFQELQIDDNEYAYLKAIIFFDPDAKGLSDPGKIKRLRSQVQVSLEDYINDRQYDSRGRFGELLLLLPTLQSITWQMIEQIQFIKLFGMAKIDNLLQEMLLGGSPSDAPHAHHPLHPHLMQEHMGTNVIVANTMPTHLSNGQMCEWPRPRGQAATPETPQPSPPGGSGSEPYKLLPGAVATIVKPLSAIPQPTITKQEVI
Sequence of Nuclear receptor subfamily 4 group A member 2 (Homo sapiens) (P43354 whole entry, looked up, the tested form may be a part): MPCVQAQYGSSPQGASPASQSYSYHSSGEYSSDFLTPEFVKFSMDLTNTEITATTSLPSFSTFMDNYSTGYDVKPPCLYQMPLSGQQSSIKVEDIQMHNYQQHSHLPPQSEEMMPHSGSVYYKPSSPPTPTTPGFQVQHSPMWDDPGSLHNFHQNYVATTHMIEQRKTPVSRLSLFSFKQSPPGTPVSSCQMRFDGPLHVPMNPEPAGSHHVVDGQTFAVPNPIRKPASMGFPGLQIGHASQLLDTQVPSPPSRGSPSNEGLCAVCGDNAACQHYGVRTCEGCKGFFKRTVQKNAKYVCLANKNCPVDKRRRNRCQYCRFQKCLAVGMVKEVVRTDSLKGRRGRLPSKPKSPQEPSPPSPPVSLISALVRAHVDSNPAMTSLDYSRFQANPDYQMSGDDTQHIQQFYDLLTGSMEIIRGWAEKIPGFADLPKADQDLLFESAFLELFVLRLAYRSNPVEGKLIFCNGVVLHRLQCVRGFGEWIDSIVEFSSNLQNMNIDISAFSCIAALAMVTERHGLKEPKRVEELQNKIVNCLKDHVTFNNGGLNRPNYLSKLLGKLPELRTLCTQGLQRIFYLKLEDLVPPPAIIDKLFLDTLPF
Sequence of Glucocorticoid receptor (Homo sapiens) (P04150 whole entry, looked up, the tested form may be a part): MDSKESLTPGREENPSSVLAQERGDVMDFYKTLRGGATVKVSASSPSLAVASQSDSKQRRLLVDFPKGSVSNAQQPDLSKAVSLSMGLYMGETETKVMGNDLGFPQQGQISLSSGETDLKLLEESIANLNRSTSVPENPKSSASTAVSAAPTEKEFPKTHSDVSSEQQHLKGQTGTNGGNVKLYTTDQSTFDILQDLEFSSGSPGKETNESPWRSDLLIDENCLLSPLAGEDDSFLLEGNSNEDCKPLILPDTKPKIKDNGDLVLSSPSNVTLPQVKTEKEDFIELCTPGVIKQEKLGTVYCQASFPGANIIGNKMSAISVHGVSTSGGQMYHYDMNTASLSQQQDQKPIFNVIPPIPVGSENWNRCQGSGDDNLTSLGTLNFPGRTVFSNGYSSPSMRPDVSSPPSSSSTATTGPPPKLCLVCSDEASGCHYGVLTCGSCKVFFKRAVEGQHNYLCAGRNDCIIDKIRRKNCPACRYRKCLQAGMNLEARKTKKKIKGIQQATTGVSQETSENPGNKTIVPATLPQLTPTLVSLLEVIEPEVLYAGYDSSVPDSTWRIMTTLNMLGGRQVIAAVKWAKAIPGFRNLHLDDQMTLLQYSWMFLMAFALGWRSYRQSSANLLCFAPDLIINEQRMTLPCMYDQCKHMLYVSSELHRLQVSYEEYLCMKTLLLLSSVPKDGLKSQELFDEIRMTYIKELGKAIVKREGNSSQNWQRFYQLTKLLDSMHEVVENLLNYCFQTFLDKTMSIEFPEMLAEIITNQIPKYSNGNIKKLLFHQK
Sequence of Nuclear receptor subfamily 1 group I member 3 (Homo sapiens) (Q14994 whole entry, looked up, the tested form may be a part): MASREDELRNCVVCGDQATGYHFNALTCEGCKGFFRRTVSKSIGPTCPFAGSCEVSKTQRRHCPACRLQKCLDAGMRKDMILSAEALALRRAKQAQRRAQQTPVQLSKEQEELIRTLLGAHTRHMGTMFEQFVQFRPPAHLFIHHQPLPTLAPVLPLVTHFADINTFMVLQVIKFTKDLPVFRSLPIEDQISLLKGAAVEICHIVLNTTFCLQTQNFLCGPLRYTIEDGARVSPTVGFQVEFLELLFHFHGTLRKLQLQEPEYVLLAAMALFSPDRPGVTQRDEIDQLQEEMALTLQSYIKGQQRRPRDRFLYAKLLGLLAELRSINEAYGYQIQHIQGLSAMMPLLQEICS

With `CC(C)=CCCC(C)CC=O` (configuration not stated), the result in experiment [1], in [2], in experiment [3], in [4], in experiment [5] and in [6] was inactive. The result in experiment [7], in [8], in experiment [9], in experiment [10], in experiment [11] and in experiment [12] was inactive. Also, the compound was classed as inactive in [13].

As usually defined, the AC50 is the concentration giving half of the maximal activity seen. `O=C(Oc1ccccc1)c1ccc(O)cc1`: the compound was classed as inactive in experiment [1], in experiment [2], in [4], in [5], in experiment [14] and in [6]. In addition, the result in experiment [10], in experiment [11], in experiment [15] and in experiment [13] was inactive. In addition, the AC50 in experiment [3] was 159 µM (active).

As to `C=CCOC(=O)CCC1CCCCC1`, the outcome in [1], in experiment [2], in experiment [3], in experiment [4], in experiment [14] and in [7] was inactive. For the same compound, the result in [8], in experiment [9], in experiment [10], in experiment [11], in [12] and in experiment [15] was inactive. Further, in [13], the call was inactive.

On to `NC(=O)c1ccccc1Cl`, for which the compound was classed as inactive in [1], in experiment [2], in experiment [16], in experiment [17], in experiment [18] and in experiment [5]. The compound was classed as inactive in experiment [6], in experiment [7], in [8], in experiment [11], in experiment [12] and in [13]. Besides, the concentration at half-maximal activity (AC50) in experiment [4] was 62.6 µM (active).

Turning to `O=C(O)CCCCC1CCSS1` (configuration not stated), the compound was called inactive in [1], in experiment [2], in [3], in experiment [4], in experiment [6] and in experiment [19]. Moreover, the compound was called inactive in experiment [9], in [10], in experiment [12], in experiment [15] and in experiment [13].

On to `COc1cccc(OC)c1`, for which the compound was classed as inactive in [1], in experiment [2], in experiment [16], in [4], in [5] and in experiment [14]. Also, the compound was classed as inactive in experiment [6], in [19], in experiment [15] and in experiment [13].

In the case of `CC(C)Oc1ccccc1O`, the result in experiment [1], in experiment [2], in experiment [16], in [17], in experiment [4] and in [14] was inactive. Also, the compound was classed as inactive in experiment [11], in experiment [12], in experiment [15] and in experiment [13].

Regarding `O=C(O)c1snc(Cl)c1Cl`, the compound was called inactive in experiment [1], in experiment [2], in [8], in [19], in experiment [9] and in experiment [10]. For the same compound, the result in experiment [11], in [15] and in experiment [13] was inactive. For the same compound, the half-maximal activity concentration (AC50) was 161 µM (active) in [3] and 140 µM (active) in experiment [4].
